Screening data from PubChem BioAssay.
An excerpt weighted towards active compounds, which were near 12% of everything screened.
BAZ2B block = qHTS Assay for Inhibitors of BAZ2B; AlphaScreen BAZ2B-H3K14Ac peptide displacement; Potency, µM (top dose mostly 114 µM), without a hit: at the top dose activity change, negative = inhibition, actives largely listed as inhibitors; 360,000 tested, 4.4% active; Bromodomain adjacent to zinc finger domain protein 2B (Homo sapiens), Q9UIF8; note: % is set by controls: 0 for no effect and ±100 for the full control effect; nearly all actives have a fitted effect of over 60% in size
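BAZ2B 50 nM plus b-H3(5-23)K14Ac 50 nM, PBS pH 7.4/0.01% Tween-20, 30 min RT; compound added (max 110 uM), 30 min RT; streptavidin donor/Ni-chelate acceptor beads 10 ug/mL final, 20 min dark; AlphaScreen read.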
G9a block = qHTS Assay for Inhibitors of Histone Lysine Methyltransferase G9a; G9a H3K9 monomethylation, AlphaScreen, 2 h; AID 504332, 2011; Potency, µM (doses to about 102 µM), for the others: top-dose activity, negative = inhibition, hits mostly inhibitors; 350,000 tested, 8.8% active; Histone-lysine N-methyltransferase EHMT2 (Homo sapiens), Q96KQ7; note: % is set by controls: 0 for no effect and ±100 for the full control effect; nearly all actives have a fitted effect of over 75% in size
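Enzyme 20 nM + cpd, 15 min RT; add b-H3K9 pep 500 nM / SAM 20 uM; 2 h RT; anti-H3K9me1 Ab 0.5 ug/mL + SA donor / anti-rabbit acceptor beads 20 ug/mL each, 10 min; AlphaScreen read.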
Sfp inh = qHTS Assay for Inhibitors of Bacillus subtilis Sfp phosphopantetheinyl transferase (PPTase) | 310,000 tested, 3.5% active | Biochemical Sfp PPTase activity, qHTS | Potency, µM, for inactives: largest response in the series, negative = inhibition, usual class: inhibitors;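 note: the enzyme is Sfp with the accession as filed and its product quenches rhodamine fluorescence; 0% = enzyme reaction without inhibitor and -100% = no enzyme wells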
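Fluorescence-quenching assay with 15 nM Sfp, 5 uM rhodamine-CoA and 12.5 uM BHQ-2-labelled ybbR peptide in pH 7.6 Hepes/MgCl2 buffer. Enzyme was pre-incubated with compound for 15 min at room temperature. Rate was taken from the 30-min fluorescence change (525/598 nm).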
JMJD2A Tudor = qHTS Assay for Inhibitors of JMJD2A-Tudor Domain; 390,000 tested, 4.4% active; AlphaScreen JMJD2A-Tudor / H3K4me3 peptide binding; Potency, µM (highest dose often 114 µM), inactives show at the top dose activity change, negative = inhibition, hits mostly inhibitors; note: % is set by controls: 0 for no effect and ±100 for the full control effect; nearly all actives have a fitted effect of over 50% in size
HP1b chromo inh = HTS for Inhibitors of HP1-beta Chromodomain Interactions with Methylated Histone Tails; Chromobox protein homolog 1 (Homo sapiens), P83916; AlphaScreen HP1-beta / biotin-H3K9me3 peptide binding; Potency, µM (titrated, usually from 114 µM), without a hit: top-dose activity change, negative = inhibition, usual class: inhibitors; 390,000 tested, 0.56% active; note: nearly all actives have a fitted effect of over 70% in size
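AlphaScreen: HP1-beta (50 nM) preformed 30 min with biotin-H3(1-18)K9me3 peptide (50 nM) in PBS pH 7.4, 0.01% Tween-20. Compound added for 30 min at RT, then streptavidin donor/nickel chelate acceptor beads (10 ug/mL) for 30 min.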
L3MBTL1 inh = qHTS Assay for the Inhibitors of L3MBTL1; Lethal(3)malignant brain tumor-like protein 1 (Homo sapiens), Q9Y468; Potency, µM (top dose mostly 57.1 µM), for inactives: at the highest dose activity, negative = inhibition, hits mostly inhibitors; 230,000 tested, 0.66% active; AlphaScreen L3MBTL1–H3K9me1 peptide binding; AID 485360, 2010; note: % is set by controls: 0 for no effect and ±100 for the full control effect; nearly all actives have a fitted effect of over 60% in size
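Displacement of a biotinylated histone H3(1-15) peptide monomethylated at Lys9 (75 nM) from L3MBTL1 (50 nM) was measured by AlphaScreen after a 30 min room-temperature compound incubation; cefsulodin titration served as intraplate control.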
Starred values were filed as active, the others as inactive; ? = inconclusive; . = no result shown; [ ] = another dose, or the depositor's remark. Calls come from the whole dose curve; as a rule, active = well fitted curve in the direction sought with a large enough effect; inconclusive = small, poorly fitted or top-dose-only effect, or another doubt; inactive = no such curve, though single readings can be large; an effect the other way counts as inactive or inconclusive. Potency is the fitted concentration of half-maximal effect.

SMILES	BAZ2B block	G9a block	Sfp inh	JMJD2A Tudor	HP1b chromo inh	L3MBTL1 inh
COc1ccc(OC)c(CC2C(=O)Nc3ccc(Br)cc32)c1 (configuration not stated)	?	?	.	?	1%	.
O=C(N=Nc1c(O)[nH]c2ccc(Br)cc12)c1ccccc1-n1cccc1	32µM*	25µM*	-5%	16µM*	?	.
CCC(=O)N1CCc2cc(Br)cc(S(=O)(=O)CCC(=O)NCc3ccccc3)c21	2%	5%[59 µM]	.	-5%	25%	.
COc1ccccc1CNC(=O)Cn1c(=O)nc(-c2ccccc2F)c2cc(Cl)ccc21	-16%	1%[12.7 µM]	.	-10%	34%	.
CCOC(=O)CSc1nnc(-c2ccco2)n1-c1ccccc1	-5%	?	35µM*	-12%	28%	-1%
CCN(CC#CCC(O)(c1ccccc1)c1ccccc1)C(C)C	-10%	-24%[59 µM]	?	-30%[57.1 µM]	6%	3%
CC(C)OC(=O)CNc1n[nH]c(=S)[nH]c1=O	-21%	25µM*	45µM*	79µM*	6%	4%
CCN(CC)c1ccc(/C=N/NC(=O)c2c[nH]c3ccccc23)cc1	?	8.9µM*	11%	-33%	3%	-15%
CC(C)(C)OC(=O)N/N=C\c1ccc(OC(=O)c2ccco2)cc1	18%	-40%	12%	32µM*	-12%	.
Cc1ccc(-n2nc3c(c2NC(=O)c2ccc(Br)o2)CSC3)c(C)c1	-8%	40µM*	?	-13%	18%	-4%
Cc1ccccc1-c1nc(CN2CCC(C(=O)NC(C)C)CC2)c(C)o1	-37%	3%[59 µM]	.	-6%	38%	.
COc1ccc(C(C)=O)cc1CSc1nc(Nc2ccc(F)c(F)c2)c2ccccc2n1	-31%	-5%[59 µM]	.	?	4%	.
CCN1CCN(CC(=O)c2c[nH]c3ccccc23)CC1	3%	-7%[59 µM]	10%	-21%	26%	0%
NC1=NC(=Nc2ccc(Br)cc2)c2ccccc21	-27%	?	21%	-19%	62%	-7%
Cc1cc(C(=O)COc2cccc3cccnc23)c(C)n1C	11µM*	2.8µM*	2%	-12%[57.1 µM]	-15%	11µM*
COc1ccc(CNC(=O)C(=O)NCC(c2cccs2)S(=O)(=O)c2cccs2)cc1 (configuration not stated)	-10%	6%[59 µM]	.	-9%	1%	.
CC(=O)/C(=N/Nc1cccc(Cl)c1)Sc1nnc(C(O)c2ccccc2)n1-c1ccccc1 (configuration not stated)	-38%	?	3%	-17%	35%	-7%
O=C(CC(c1cccs1)S(=O)(=O)c1ccccc1)c1ccc(F)cc1 (configuration not stated)	-24%	8.9µM*	-2%	9%	30%	6%
COn1c(SC2CCCCC2)nc2ccccc2c1=O	43%	22µM*	-19%	27%	78%	3%
CCOC(=O)c1cccc(Nc2c3c(nc4ccccc24)CCC3)c1	.	-38%[59 µM]	.	-25%	26%	.
Cc1[nH]n(-c2ccccc2)c(=O)c1C(c1cccc([N+](=O)[O-])c1)c1c(C)[nH]n(-c2ccccc2)c1=O	28µM*	35µM*	-12%	?	-28%	-27%
CCC[C@H](N[C@@H](C)C(=O)N1[C@@H]2CCCC[C@H]2C[C@H]1C(=O)O)C(=O)OCC	.	9%[59 µM]	11%	.	.	.
COc1cc(NC(=O)CCCc2nnc3n(CC(C)C)c(=O)c4sccc4n23)cc(OC)c1	-11%	2%[59 µM]	.	-12%	29%	.
O=C(NCC12CC3CC(CC(C3)C1)C2)c1cc2nc(-c3ccc(Cl)cc3)cc(C(F)(F)F)n2n1	-6%	15%[59 µM]	.	-9%	13%	.
Cn1cccc1Cc1nnc(SCC(=O)NC2CCCC2)n1CCc1ccccc1	-34%	79µM*	-6%	?	9%	-2%
SMILES	BAZ2B block	G9a block	Sfp inh	JMJD2A Tudor	HP1b chromo inh	L3MBTL1 inh
COc1ccc(NC(=O)c2ccco2)cc1NC(=O)COc1cc(C)ccc1C(C)C	-15%	-1%[59 µM]	.	3%	39%	.
COc1ccc(Cl)cc1-c1n[nH]c(=S)o1	-5%	?	-1%	-29%	29%	3%
CC[C@H](C)[C@H](NC(=O)[C@H](C)NC(=O)[C@H](Cc1cnc[nH]1)NC(=O)[C@@H]1CCCN1C(=O)CNC(=O)[C@H](CC(C)C)NC(=O)[C@H](CC(C)C)NC(=O)[C@H](Cc1ccc(O)cc1)NC(=O)CNC(=O)[C@H](C)NC(=O)[C@H](CO)NC(=O)[C@H](CC(N)=O)NC(=O)[C@H](CC(C)C)NC(=O)[C@@H](NC(=O)[C@H](Cc1c[nH]c2ccccc12)NC(=O)CN)[C@@H](C)O)C(=O)N[C@@H](CC(=O)O)C(=O)N[C@@H](CC(N)=O)C(=O)N[C@@H](Cc1cnc[nH]1)C(=O)N[C@@H](CCCNC(=N)N)C(=O)N[C@@H](CO)C(=O)N[C@@H](Cc1ccccc1)C(=O)N[C@@H](CO)C(=O)N[C@@H](CC(=O)O)C(=O)N[C@@H](CCCCN)C(=O)N[C@@H](Cc1cnc[nH]1)C(=O)NCC(=O)N[C@@H](CC(C)C)C(=O)N[C@H](C(N)=O)[C@@H](C)O	.	.	8%	.	.	.
Cc1ccc2oc(-c3ccccc3C(=O)O)cc(=O)c2c1	-3%	5%[59 µM]	-5%	-23%[11.4 µM]	45%	4%
COc1ccccc1CNC(=O)COC(=O)c1cc(-c2ccco2)nc2ccccc12	40µM*	13µM*	?	20µM*	?	.
CCCOC(C(=O)OC1CCN(C)CC1)(c1ccccc1)c1ccccc1	.	?	16%	.	.	.
Fc1cccc(CNC2CCN(CCc3ccccc3)CC2)c1	-28%	2%	-27%	-19%	35%	-1%
COc1cc(CNCc2ccccn2)ccc1OCc1ccc(Cl)cc1Cl	?	40%[12.7 µM]	?	?	5%	?
COc1ccc(-c2ccc(C(=S)N3CCN(C(C)=O)CC3)o2)cc1	?	6.3µM*	13µM*	?	?	-2%
COCc1ccc(O)c2ncccc12	1.8µM*	?	-3%	40µM*	51%	.
CCCS(=O)(=O)c1ncc(Cl)c(C(=O)Nc2ccc(S(=O)(=O)Nc3ncccn3)cc2)n1	-18%	18µM*	-20%	-3%	63%	.
Cc1ccc(CN2C(=O)C[C@@H](NS(=O)(=O)c3ccc4ccccc4c3)C/C=C\C2c2ccc(C)cc2)cc1 (some centres not stated)	.	6.3µM*	-19%	.	.	.
CN(C)S(=O)(=O)c1cccc(NC(=S)NCCCn2ccnc2)c1	79µM*	-1%	2%	-4%[57.1 µM]	14%	-17%
COc1ccc(C(=O)NNC(=O)C2=NN(c3ccccc3)C(=O)CC2)cc1	7%	.	-8%	-11%	68%	.
O=C(OCC(=O)N1N=C(c2ccc(Cl)cc2)CC1c1ccco1)c1ccco1 (configuration not stated)	-28%	?	-1%	-28%	12%	-21%
CC(C)c1ccc(NC(=O)CN2C(=O)c3cccc4cccc2c34)cc1	-2%	0%[59 µM]	.	8%	27%	.
Cn1cccc1/C=N/n1c(-c2ccc(Cl)cc2Cl)n[nH]c1=S	45µM*	?	-10%	79µM*	-13%	-9%
COc1ccccc1CNC(=O)CCCCn1c(=O)c2ccccc2n(CC(=O)Nc2c(C)cc(C)cc2C)c1=O	0%	10%[59 µM]	.	-11%	12%	.
O=C(CN1CCCN(S(=O)(=O)c2ccc(F)cc2)CC1)Nc1c(Cl)cccc1Cl	-1%	-12%	-5%	-6%	5%	.
CC(=O)N(c1ccc2ccccc2c1)C1SC(=O)N(c2cccc(C)c2)C1=O (configuration not stated)	.	.	.	-19%	38%	.
Cc1ccc(CN2CCN(/N=C/c3ccccc3)CC2)cc1	?	?	4%	?	?	?
Cc1ccc(-n2cc(CNCCn3nc(C)cc3C)c(-c3ccc(F)cc3)n2)cc1	-12%	5%[0.501 µM]	45µM*	-27%	29%	-4%
